In PubChem BioAssay (Tox21) one finds Potency and outcome data, which are given here for ten compounds.

A short description of assay [1]: qHTS assay to identify aromatase inhibitors - cell viability counter screen (AID 743084).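 Also: cells stimulated with testosterone during compound exposure; nearly all actives have a fitted effect of over 55% in size.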
Assay [2] is described as follows: qHTS assay to identify small molecule that activate the aryl hydrocarbon receptor (AhR) signaling pathway - cell viability counter screen (AID 743086).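 Also: HepG2 liver cells carrying the AhR DRE luciferase reporter; series mostly up to about 70 µM; nearly all actives have a fitted effect of over 45% in size.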 In a few lines:
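HepG2-AhR-luc (HG2L7.5c1) cells, 4000/well, were preincubated 5 h at 37C, exposed to compound in qHTS format for 24 hr at 37C, then given CellTiter-Fluor for 30 min; viability was read as fluorescence in the reporter wells.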

For assay [3], the target named is Peroxisome proliferator-activated receptor gamma (Homo sapiens) (UniProt P37231). The assay can be described thus: qHTS assay to identify small molecule agonists of the peroxisome proliferator-activated receptor gamma (PPARg) signaling pathway (AID 743094; active = well fitted activation curve with a large enough effect in the signal ratio in the repeat runs, not every such curve was filed as active; the % refers to the signal ratio; also: potency is read from the fitted curve at half-maximal effect). In a few lines:
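Following 5 h plating at 37C, PPARg-bla HEK293H cells receive compound or DMSO for 17 h; fluorescence intensity is recorded after LiveBLAzer B/G loading for 1 h at room temperature.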
For orientation: Quantitative high-throughput screening tests each substance at several concentrations.

The target is the same in assay [4]. Nature of the assay: qHTS assay to identify small molecule antagonists of the peroxisome proliferator-activated receptor gamma (PPARg) signaling pathway (AID 743191; calls by dose curve; also: series mostly up to about 63 µM; nearly all actives have a fitted effect of over 30% in size). The method in brief:
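GeneBLAzer PPARg UAS-bla HEK293H cells carrying a UAS-driven beta-lactamase reporter were plated at 3000 cells/well, preincubated 5 h at 37C, then given compound for 17 h at 37C; LiveBLAzer B/G FRET substrate was read after 1 h at room temperature.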

Assay [5] is described as follows: qHTS assay to identify small molecule antagonists of the peroxisome proliferator-activated receptor gamma (PPARg) signaling pathway - cell viability counter screen (AID 743194). Also: nearly all actives have a fitted effect of over 55% in size. To be noted: Potency: co-treated with 50 nM rosiglitazone. In a few lines: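 PPARg-UAS-bla HEK293H cells were plated, rested 5 h at 37 C, then treated with compounds plus rosiglitazone (50 nM final) for 17 h at 37 C; viability was then read by CellTiter-Glo luminescence after 30 min at room temperature.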

Assay [6] is described as follows: qHTS assay for small molecule agonists of the antioxidant response element (ARE) signaling pathway - cell viability counter screen (AID 743203; calls by dose curve; also: nearly all actives have a fitted effect of over 55% in size; also: potency is read from the fitted curve at half-maximal effect). The method in brief: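 Compounds in DMSO were pinned onto ARE-bla HepG2 cells plated 5 hrs earlier at 2,000 cells/well. Sixteen hours later at 37C/5% CO2, CellTiter-Glo was added and luminescence measured after 30 min at room temperature.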

Assay [7] can be described thus: qHTS assay for small molecule activators of the heat shock response signaling pathway - cell viability counter screen (AID 743209). Also: nearly all actives have a fitted effect of over 50% in size. Also: potency is read from the fitted curve at half-maximal effect. The method in brief:
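Counter screen for cytotoxicity in HeLa HSE-bla reporter cells. Treatment was 5 h at 37 C; viability was detected by luminescent ATP assay (CellTiter-Glo) in the same wells as the beta-lactamase read.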

Assay [8] can be described thus: qHTS assay for small molecule activators of the heat shock response signaling pathway (AID 743210; active = well fitted activation curve with a large enough effect in the signal ratio in the repeat runs, with a control signal flat, not every such curve was filed as active; the % refers to the signal ratio; also: series mostly up to about 63 µM). The method in brief: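 HSE-bla HeLa cells (beta-lactamase reporter under heat shock response elements) were exposed to compounds for 5 h at 37 C, then loaded with LiveBLAzer B/G FRET substrate for 2.5 h at room temperature before fluorescence reading.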
Assay [9] can be described thus: qHTS assay to identify small molecule agonists of the peroxisome proliferator-activated receptor delta (PPARd) signaling pathway - cell viability counter screen (AID 743211). Also: nearly all actives have a fitted effect of over 55% in size. Also: potency is read from the fitted curve at half-maximal effect. In a few lines:
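Multiplexed format: after the 2 h room-temperature LiveBLAzer B/G FRET step, CellTiter-Glo was added to the same wells. Luminescence after 30 min gave cell viability; compound exposure was 17 h at 37C.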

Assay [10] deals with Peroxisome proliferator-activated receptor delta (Homo sapiens) (UniProt Q03181). Nature of the assay: qHTS assay to identify small molecule agonists of the peroxisome proliferator-activated receptor delta (PPARd) signaling pathway (AID 743212; calls by dose curve). The method in brief: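 GeneBLAzer PPARd UAS-bla HEK293H cells (beta-lactamase reporter under UAS control), plated and rested 5 h at 37 C, then exposed to compounds in DMSO at 37 C; LiveBLAzer B/G FRET substrate added, 2 h room temperature, fluorescence read.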

The nature of assay [11]: qHTS assay to identify small molecule antagonists of the peroxisome proliferator-activated receptor delta (PPARd) signaling pathway - cell viability counter screen (AID 743213). Also: nearly all actives have a fitted effect of over 50% in size. Also: potency is read from the fitted curve at half-maximal effect. In a few lines:
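In this counter screen, HEK293H cells carrying a UAS-beta-lactamase reporter are co-treated with test compounds and 300 nM L165041 (final) for 17 h at 37 C; cell viability is quantified by CellTiter-Glo luminescence.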

Assay [12] concerns the target Peroxisome proliferator-activated receptor delta (Homo sapiens) (UniProt Q03181). The assay can be described thus: qHTS assay to identify small molecule antagonists of the peroxisome proliferator-activated receptor delta (PPARd) signaling pathway (AID 743215; active = well fitted inhibition curve with a large enough effect in the signal ratio in the repeat runs, not every such curve was filed as active; the % refers to the signal ratio;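 also: cells stimulated with agonist L165041 at 300 nM final during compound exposure; series mostly up to about 62 µM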). The method in brief:
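With L165041 present at 300 nM final, compounds were incubated 17 h at 37 C on PPARd UAS-bla HEK293H cells. A FRET-based beta-lactamase substrate was then applied for 2 h at room temperature and fluorescence intensity recorded.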

For assay [13], the target named is Bile acid receptor (Homo sapiens) (UniProt Q96RI1). The assay can be described thus: qHTS assay to identify small molecule antagonists of the farnesoid-X-receptor (FXR) signaling pathway (AID 743217; active = well fitted inhibition curve with a large enough effect in the signal ratio in the repeat runs, not every such curve was filed as active; the % refers to the signal ratio). In a few lines:
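In this cell-based antagonist screen, inhibition of CDCA-driven (50 uM final) UAS-beta-lactamase expression in HEK 293T cells was measured by FRET fluorescence following 16 h compound exposure at 37 °C.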

The nature of assay [14]: qHTS assay to identify small molecule agonists of the farnesoid-X-receptor (FXR) signaling pathway - cell viability counter screen (AID 743218). Also: nearly all actives have a fitted effect of over 45% in size. In a few lines:
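After 16 h at 37 C with test compounds, FXR-bla HEK 293T cells were given LiveBLAzer B/G substrate for 2 h at RT and then CellTiter-Glo; luminescence was taken after 30 min.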

For assay [15], the target named is Bile acid receptor (Homo sapiens) (UniProt Q96RI1). The assay can be described thus: qHTS assay to identify small molecule agonists of the farnesoid-X-receptor (FXR) signaling pathway (AID 743220; active = well fitted activation curve with a large enough effect in the signal ratio in the repeat runs, not every such curve was filed as active; the % refers to the signal ratio). The method in brief: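 Beta-lactamase reporter under UAS control in GeneBLAzer FXR HEK 293T cells (5000/well) measured with LiveBLAzer FRET substrate after 2 h at room temperature. Compound exposure lasted 16 h at 37C.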

Assay [16] is described as follows: qHTS assay to identify small molecule antagonists of the farnesoid-X-receptor (FXR) signaling pathway - cell viability counter screen (AID 743221; active = well fitted cell-killing curve with a large enough effect in the repeat runs, not every such curve was filed as active; also: nearly all actives have a fitted effect of over 50% in size; also: potency is read from the fitted curve at half-maximal effect). The method in brief: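 CellTiter-Glo, 30 min RT, luminescence; same wells as the LiveBLAzer FRET read. Cells: FXR-UAS-bla HEK 293T. Treatment: compound with chenodeoxycholic acid 50 uM final, 16 h at 37 C.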
For assay [17], the target named is Aryl hydrocarbon receptor (Homo sapiens) (UniProt P35869). The assay can be described thus: qHTS assay to identify small molecule that activate the aryl hydrocarbon receptor (AhR) signaling pathway (AID 743085). Also: nearly all actives have a fitted effect of over 15% in size. Also: potency is read from the fitted curve at half-maximal effect.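 As to activation: HG2L7.5c1 human HepG2 liver cells with stably integrated DRE-driven firefly reporter; series mostly up to about 70 µM.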 The method in brief:
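Reporter assay in engineered HepG2 line HG2L7.5c1, whose plasmid carries twenty dioxin responsive elements upstream of firefly luciferase. Treatment lasted 24 h at 37C; ONE-Glo luminescence gauged induction.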

Assay [18] in a line: qHTS assay for small molecule agonists of the antioxidant response element (ARE) signaling pathway (AID 743202; active = well fitted activation curve with a large enough effect in the signal ratio in the repeat runs, not every such curve was filed as active; the % refers to the signal ratio; also: potency is read from the fitted curve at half-maximal effect). The method in brief:
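Read-out: LiveBLAzer B/G FRET substrate fluorescence after 2 h at room temperature, following 16 h compound treatment at 37 C of HepG2 cells carrying an ARE-driven beta-lactamase reporter.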

For assay [19], the target named is Vitamin D3 receptor (Homo sapiens) (UniProt P11473). Nature of the assay: qHTS assay to identify small molecule agonists of the vitamin D receptor (VDR) signaling pathway (AID 743222; calls by dose curve). The method in brief: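 VDR-bla cells were seeded, left 4 h, treated with compounds in DMSO for 16 h, incubated 2 h at RT with B/G FRET substrate, and read for fluorescence.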
For assay [20] the target is unchanged. Nature of the assay: qHTS assay to identify small molecule antagonists of the vitamin D receptor (VDR) signaling pathway (AID 743223; active = well fitted inhibition curve with a large enough effect in the signal ratio in the repeat runs, not every such curve was filed as active; the % refers to the signal ratio). The method in brief: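 After VDR-bla cells are plated and left 4 h at 37C, DMSO-dissolved compounds and 3 nM (final) calcitriol agonist are added. Incubation continues 16 h at 37C; FRET beta-lactamase substrate then develops 2 h at room temperature.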

Each structure is given as a SMILES string. Several values for one entry are separate records, joined by “and”; a condition that tells them apart may be missing. Equal entries are not always repeated. Inconclusive results are not listed. A structure can be active in one record and inactive in another. Activity calls are given as the source filed them. Unless noted, calls follow the shape of the dose curve; as a rule, active = well fitted curve in the direction sought with a large enough effect in the repeat runs; inconclusive = weak or mixed curves; inactive = no such curve, though single readings can be large; an effect the other way counts as inactive or inconclusive.

Bile acid receptor (Homo sapiens), sequence (Q96RI1 whole entry, looked up): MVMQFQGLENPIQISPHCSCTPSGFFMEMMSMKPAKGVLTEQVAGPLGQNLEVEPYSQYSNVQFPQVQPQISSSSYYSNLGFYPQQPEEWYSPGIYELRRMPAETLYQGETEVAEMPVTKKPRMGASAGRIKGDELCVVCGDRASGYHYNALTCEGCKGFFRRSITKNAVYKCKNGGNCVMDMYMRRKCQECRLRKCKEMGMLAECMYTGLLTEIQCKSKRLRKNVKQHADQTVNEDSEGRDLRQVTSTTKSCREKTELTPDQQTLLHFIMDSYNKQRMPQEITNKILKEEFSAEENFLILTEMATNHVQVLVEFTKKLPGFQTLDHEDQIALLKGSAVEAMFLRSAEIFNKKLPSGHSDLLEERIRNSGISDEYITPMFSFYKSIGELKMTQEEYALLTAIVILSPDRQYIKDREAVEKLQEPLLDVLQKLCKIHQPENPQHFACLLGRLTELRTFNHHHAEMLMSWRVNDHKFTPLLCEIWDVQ
Peroxisome proliferator-activated receptor gamma (Homo sapiens), sequence (P37231 whole entry, looked up): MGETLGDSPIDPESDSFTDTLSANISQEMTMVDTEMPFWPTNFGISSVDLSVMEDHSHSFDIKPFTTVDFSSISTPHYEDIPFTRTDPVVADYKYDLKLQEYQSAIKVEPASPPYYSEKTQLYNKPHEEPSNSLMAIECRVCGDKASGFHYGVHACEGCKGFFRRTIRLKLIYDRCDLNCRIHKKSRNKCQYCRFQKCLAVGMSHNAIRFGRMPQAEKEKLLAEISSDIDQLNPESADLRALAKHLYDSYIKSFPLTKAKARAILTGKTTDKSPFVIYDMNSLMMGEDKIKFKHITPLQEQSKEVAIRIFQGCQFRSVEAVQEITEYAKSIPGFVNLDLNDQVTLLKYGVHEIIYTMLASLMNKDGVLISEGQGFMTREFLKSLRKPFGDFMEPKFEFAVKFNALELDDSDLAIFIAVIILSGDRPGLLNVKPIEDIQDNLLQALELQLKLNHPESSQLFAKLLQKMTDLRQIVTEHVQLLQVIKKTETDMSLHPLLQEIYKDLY
Vitamin D3 receptor (Homo sapiens), sequence (P11473 whole entry, looked up): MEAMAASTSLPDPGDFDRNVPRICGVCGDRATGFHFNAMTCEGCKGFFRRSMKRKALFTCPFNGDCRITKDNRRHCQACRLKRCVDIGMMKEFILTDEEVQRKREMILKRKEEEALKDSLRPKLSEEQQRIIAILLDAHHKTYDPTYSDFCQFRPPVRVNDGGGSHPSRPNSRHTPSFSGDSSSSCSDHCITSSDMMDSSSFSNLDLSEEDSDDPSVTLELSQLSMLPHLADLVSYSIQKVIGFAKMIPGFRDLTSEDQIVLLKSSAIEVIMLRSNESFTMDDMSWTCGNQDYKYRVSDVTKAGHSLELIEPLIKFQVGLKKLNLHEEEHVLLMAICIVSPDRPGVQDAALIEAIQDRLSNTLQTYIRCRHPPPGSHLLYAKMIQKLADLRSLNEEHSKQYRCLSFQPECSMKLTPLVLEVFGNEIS
Peroxisome proliferator-activated receptor delta (Homo sapiens), sequence (Q03181 whole entry, looked up): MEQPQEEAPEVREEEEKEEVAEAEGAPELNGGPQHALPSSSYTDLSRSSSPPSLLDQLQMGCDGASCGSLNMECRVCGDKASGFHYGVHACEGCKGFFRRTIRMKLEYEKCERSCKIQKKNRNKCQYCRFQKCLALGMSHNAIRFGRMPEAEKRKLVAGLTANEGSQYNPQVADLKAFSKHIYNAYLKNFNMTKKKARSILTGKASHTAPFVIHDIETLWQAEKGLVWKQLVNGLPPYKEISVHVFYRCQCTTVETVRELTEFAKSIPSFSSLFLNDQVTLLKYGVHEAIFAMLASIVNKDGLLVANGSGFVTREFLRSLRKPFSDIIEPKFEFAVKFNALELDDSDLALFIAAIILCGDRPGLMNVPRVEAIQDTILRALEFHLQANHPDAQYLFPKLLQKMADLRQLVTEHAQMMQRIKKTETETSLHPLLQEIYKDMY
Aryl hydrocarbon receptor (Homo sapiens), sequence (P35869 whole entry, looked up): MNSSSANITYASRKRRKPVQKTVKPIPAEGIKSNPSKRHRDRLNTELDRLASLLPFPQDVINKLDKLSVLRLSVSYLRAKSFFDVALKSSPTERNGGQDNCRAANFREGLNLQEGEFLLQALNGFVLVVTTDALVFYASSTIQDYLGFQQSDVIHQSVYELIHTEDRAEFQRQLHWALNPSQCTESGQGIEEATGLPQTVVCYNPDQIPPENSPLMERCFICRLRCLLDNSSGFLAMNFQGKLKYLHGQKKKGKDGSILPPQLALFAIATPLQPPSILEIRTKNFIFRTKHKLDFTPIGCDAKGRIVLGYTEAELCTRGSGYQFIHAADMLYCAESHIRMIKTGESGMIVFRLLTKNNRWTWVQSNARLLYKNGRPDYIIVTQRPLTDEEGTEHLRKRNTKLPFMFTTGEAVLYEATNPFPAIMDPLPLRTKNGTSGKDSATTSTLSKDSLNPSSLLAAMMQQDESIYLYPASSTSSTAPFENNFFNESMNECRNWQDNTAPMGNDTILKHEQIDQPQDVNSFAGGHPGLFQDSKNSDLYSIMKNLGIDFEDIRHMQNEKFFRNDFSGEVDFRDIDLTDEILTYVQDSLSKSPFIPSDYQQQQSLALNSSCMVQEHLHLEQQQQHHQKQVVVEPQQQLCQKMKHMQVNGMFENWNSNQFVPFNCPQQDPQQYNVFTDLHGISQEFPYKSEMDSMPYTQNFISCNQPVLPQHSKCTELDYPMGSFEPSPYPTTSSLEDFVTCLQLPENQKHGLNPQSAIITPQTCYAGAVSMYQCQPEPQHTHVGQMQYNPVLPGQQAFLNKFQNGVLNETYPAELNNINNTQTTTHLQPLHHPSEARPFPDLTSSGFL

With `O=[N+]([O-])c1ccccc1CCl`, the Potency result in assay [1], in [2], in [4], in assay [5], in assay [6] and in assay [7] was “inactive” throughout. Moreover, the Potency entry in assay [9], in assay [11], in assay [12], in assay [13], in assay [14] and in assay [16] was “inactive” each time. In [3], the Potency is 0.0988 µM (active). Also, the outcome in [8], in assay [10] and in assay [15] was inactive.

As for `O=NN1CCNCC1`, the Potency result in [1], in assay [17], in [4], in assay [5], in assay [18] and in assay [6] was “inactive” in each case. For the same compound, the Potency entry in assay [9], in [11], in [12] and in [16] was “inactive” each time. Besides, the call in assay [10], in [19] and in assay [20] was inactive.

With `CN(N=O)c1ccc([N+](=O)[O-])cc1`, the Potency entry in assay [1], in assay [2], in assay [3], in assay [4], in assay [5] and in assay [18] was “inactive” in each case. The Potency entry in assay [6], in assay [7], in assay [9], in assay [11], in [13] and in [16] was “inactive” throughout. In addition, the compound was classed as inactive in assay [8], in assay [15], in [19] and in [20].

For `N#C/C(N)=C(/N)C#N`, the Potency entry in assay [1], in [2], in assay [3], in assay [5], in assay [18] and in assay [6] was “inactive” in each case. For the same compound, the Potency result in [7], in assay [9], in [11], in assay [12], in assay [13] and in assay [14] was “inactive” throughout. Moreover, the Potency entry in [16] was “inactive”. Besides, the compound was classed as inactive in [8], in assay [10], in assay [15] and in [19].

On to `S=C=NCc1ccccc1`, for which the Potency entry in assay [1], in assay [17], in assay [9], in assay [11], in assay [14] and in [16] was “inactive” throughout. Besides, in assay [18], the Potency is 24.6 µM (active). Further, the compound was called inactive in [10], in [19] and in assay [20].

Consider `CCBr`, for which the Potency result in [1], in assay [2], in [5], in assay [18], in assay [6] and in assay [7] was “inactive” in each case. The Potency entry in [9], in assay [11], in [12], in [14] and in assay [16] was “inactive” throughout. For the same compound, the outcome in assay [10] and in assay [20] was inactive.

As to `O=C1C(=O)c2cccc3cccc1c23`, the Potency entry in assay [1], in assay [2], in assay [3], in assay [6], in assay [11] and in assay [12] was “inactive” each time. The Potency entry in [14] and in [16] was “inactive” in each case. Moreover, the outcome in [10] was inactive.

Take `COP(=S)(Oc1cc(Cl)c(Br)cc1Cl)c1ccccc1` (centres undefined): the Potency result in assay [1], in assay [7], in [11] and in [16] was “inactive” throughout. For the same compound, the figures for the Potency in [17] and in [6] were 27.3 µM (active) and 48.6 µM (active), respectively. For the same compound, the compound was called inactive in [8], in assay [10], in [19] and in assay [20].

For the compound `O=C(CCl)c1ccc(Cl)cc1Cl`, the Potency result in assay [1], in [17] and in assay [13] was “inactive” throughout. Further, the Potency in [18] was 5.31 µM (active); in assay [6], “inactive and 26.6 µM (active)”; in assay [7] it was 8.41 µM (active); in [9], 18.8 µM (active); in assay [11], “inactive and 29.8 µM (active)”; in assay [16], “inactive and 29.8 µM (active)”.

Consider `O=C1CN=C(c2ccccc2)c2cc(Cl)ccc2N1CC1CC1`, for which the Potency entry in [1], in assay [17], in assay [5], in assay [6], in assay [7] and in assay [9] was “inactive” in each case. Further, the Potency entry in assay [11] and in [16] was “inactive” each time. Also, the Potency in [18] was 32.2 µM (active). Also, the call in assay [19] and in assay [20] was inactive.
